Source: PubChem BioAssay AID1159580 (chemical genetic matrix, 2015)
Out of some 5,500 compounds screened, about 2,000 (36%) were called active. Roughly 18% stayed inconclusive and do not appear here. Rule as the data show it: active = normalized growth mostly below about 0.91 (no sharp cut-off); inconclusive = no clear call, values can overlap the other calls; inactive = mostly above about 0.92. The list shows a part of the results.

Experiment: chemical genetic growth profiling, strain panel (AID 1159580);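 also: tested at 20 µM; growth read once vehicle control cultures reached saturation at 30 °C; 1 = growth at the plate median or of vehicle wells; lower values mean less growth of the strain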
Settings: S. cerevisiae deletion strains, growth OD
[1] = locus YAL013W, strain DEP1, active compounds read low
[2] = locus YBR021W, strain FUR4, active compounds read low
[3] = locus YBR229C, strain ROT2, active compounds read low
[4] = locus YCL029C, strain bik1, active compounds read low
[5] = locus YDL035C, strain GPR1, active compounds read low
[6] = locus YDL074C, strain BRE1, active compounds read low
[7] = locus YDL101C, strain DUN1, active compounds read low
[8] = locus YDL185W, strain tfp1, active compounds read low
[9] = locus YDL192W, strain arf1, active compounds read low
[10] = locus YDR101C, strain arx1, active compounds read low
[11] = locus YDR162C, strain NBP2, active compounds read low
[12] = locus YDR318W, strain mcm21, active compounds read low
[13] = locus YDR388W, active compounds read low
[14] = locus YDR502C, strain sam2, active compounds read low
[15] = locus YER110C, active compounds read low
[16] = locus YER155C, strain BEM2, active compounds read low
[17] = locus YER167W, strain BCK2, active compounds read low
[18] = locus YGL078C, strain dbp3, active compounds read low
[19] = locus YGL086W, strain mad1, active compounds read low
[20] = locus YGL248W, strain PDE1, active compounds read low
[21] = locus YGR135W, strain pre9, active compounds read low
[22] = locus YGR252W, strain gcn5, active compounds read low
[23] = locus YHR079C, strain IRE1 (second series), active compounds read low
[24] = locus YHR094C, strain hxt1, active compounds read low
[25] = locus YHR129C, strain ARP1, active compounds read low
[26] = locus YHR200W, strain rpn10, active compounds read low
[27] = locus YIL066C, strain RNR3, active compounds read low
[28] = locus YIL073C, strain SPO22, active compounds read low
[29] = locus YIL125W, strain kgd1, active compounds read low
[30] = locus YIR030C, strain dcg1, active compounds read low
[31] = locus YJL095W, strain BCK1, active compounds read low
[32] = locus YJL134W, strain LCB3, active compounds read low
[33] = locus YJL168C, strain set2, active compounds read low
[34] = locus YJL187C, strain SWE1 (second series), active compounds read low
[35] = locus YKL009W, strain mrt4, active compounds read low
[36] = locus YKL068W, active compounds read low
[37] = locus YKL085W, strain MDH1 (second series), active compounds read low
[38] = locus YKL085W, strain MDH1, active compounds read low
[39] = locus YKL190W, strain CNB1, active compounds read low
[40] = locus YKR001C, strain vps1, active compounds read low
[41] = locus YLR039C, strain RIC1, active compounds read low
[42] = locus YLR058C, strain SHM2, active compounds read low
[43] = locus YLR102C, strain apc9, active compounds read low
[44] = locus YLR268W, strain sec22, active compounds read low
[45] = locus YLR330W, strain CHS5, active compounds read low
[46] = locus YLR342W, strain FKS1 (second series), active compounds read low
[47] = locus YLR371W, strain rom2, active compounds read low
[48] = locus YLR418C, strain cdc73, active compounds read low
[49] = locus YML016C, strain PPZ1, active compounds read low
[50] = locus YML032C, strain rad52, active compounds read low
[51] = locus YML124C, strain tub3, active compounds read low
[52] = locus YMR078C, strain ctf18, active compounds read low
[53] = locus YMR223W, strain ubp8, active compounds read low
[54] = locus YMR307W, strain GAS1, active compounds read low
[55] = locus YNL067W, strain RPL9B, active compounds read low
[56] = locus YNL153C, strain GIM3, active compounds read low
[57] = locus YNL233W, strain BNI4, active compounds read low
[58] = locus YNL250W, strain rad50, active compounds read low
[59] = locus YNL271C, strain bni1, active compounds read low
[60] = locus YNL298W, strain CLA4, active compounds read low
[61] = locus YNL307C, strain MCK1, active compounds read low
[62] = locus YNR052C, strain pop2, active compounds read low
[63] = locus YOL147C, strain pex11, active compounds read low
[64] = locus YOR061W, strain CKA2, active compounds read low
[65] = locus YOR069W, strain VPS5, active compounds read low
[66] = locus YOR136W, strain idh2, active compounds read low
[67] = locus YOR144C, strain elg1, active compounds read low
[68] = locus YOR184W, strain ser1, active compounds read low
[69] = locus YOR316C, strain cot1, active compounds read low
[70] = locus YPR119W, strain clb2, active compounds read low
[71] = locus YPR141C, strain kar3, active compounds read low
[72] = locus YPR163C, strain tif3, active compounds read low
[73] = locus YPR167C, strain met16, active compounds read low
[74] = strain wtn01, active compounds read low
[75] = locus YGR229C, strain SMI1, active compounds read low
[76] = locus YNL322C, strain KRE1, active compounds read low

Measured: normalized growth

COc1cc2c(cc1O)C(Cc1ccc(O)cc1)N(C)CC2 (configuration not stated)
inactive: [1] 1.01 | [2] 1.02 | [3] 1.02 | [4] 1 | [5] 1.05 | [6] 1.06 | [7] 1.02 | [8] 1.01 | [9] 1.02 | [10] 1.01 | [11] 1.05 | [12] 1.01 | [13] 1.01 | [14] 0.979 | [15] 0.977 | [16] 1.01 | [17] 1.02 | [18] 0.984 | [19] 1.01 | [20] 1.03 | locus YGR078C, strain PAC10, active compounds read low 1.02 | [21] 0.981 | [22] 0.923 | [23] 0.991 | [24] 0.982 | [25] 1.02 | [26] 0.986 | [27] 1.03 | [28] 0.998 | [29] 1.01 | [30] 1 | [31] 1.03 | [32] 1.02 | [33] 0.998 | [34] 1.02 | [35] 1.02 | [36] 0.998 | [37] 1.01 | [38] 1.01 | [39] 1.02 | [40] 1.01 | [41] 1.05 | [42] 1.04 | [43] 0.977 | [44] 1.03 | [45] 1.02 | [46] 1.07 | [47] 1.01 | [48] 1.01 | [49] 1.02 | [50] 1.01 | [51] 0.999 | [52] 0.994 | [53] 0.993 | [54] 1.12 | [55] 1.01 | [56] 1.01 | [57] 1.01 | [58] 1 | [59] 1.01 | [60] 1.01 | [61] 0.994 | [62] 0.982 | locus YOL012C, strain htz1 0.669 | [63] 1 | [64] 1.03 | [65] 1.01 | [66] 0.972 | [67] 0.996 | [68] 1.05 | [69] 0.989 | [70] 0.991 | [71] 1.01 | [72] 0.998 | [73] 0.973 | [74] 1.01

O=c1ccn([C@@H]2O[C@H](COP(=O)(O)OP(=O)(O)O)[C@@H](O)[C@H]2O)c(=O)[nH]1
inactive: locus YAL040C, strain CLN3, active compounds read low 0.981 | locus YCL061C, strain MRC1 (second series), active compounds read low 0.991 | locus YDR363W, strain ESC2, active compounds read low 0.981 | locus YER002W, strain NOP16, active compounds read low 0.995 | [75] 0.972 | locus YJR075W, strain HOC1, active compounds read low 0.976 | [54] 0.985 | [56] 0.983 | locus YNL175C, strain NOP13, active compounds read low 0.988 | locus YNL197C, strain WHI3, active compounds read low 0.967 | locus YNL224C, strain SQS1, active compounds read low 0.992 | [76] 0.971 | locus YOR083W, strain WHI5 (second series), active compounds read low 0.992 | locus YPL241C, strain CIN2, active compounds read low 1

NC(N)=NCCCC(NC(=O)C(N)Cc1ccc(O)cc1)C(=O)O (configuration not stated)
active: [2] 1.25 [resistant]
inactive: [1] 1.03 | [3] 0.998 | [4] 0.969 | [5] 1.04 | [6] 1.03 | [7] 0.989 | [8] 0.962 | [9] 0.994 | [10] 0.989 | [11] 1.02 | [12] 0.991 | [13] 0.989 | [14] 0.987 | locus YEL061C, strain CIN8, active compounds read low 0.988 | [15] 0.971 | [16] 0.99 | [17] 1.01 | [18] 1 | [19] 0.981 | [20] 0.997 | [21] 1 | [75] 1.05 | [22] 1.23 | locus YHR030C, strain SLT2, active compounds read low 0.994 | [23] 0.968 | [24] 0.985 | [25] 0.99 | [26] 0.981 | [27] 1.01 | [28] 0.924 | [29] 0.995 | [30] 0.996 | [31] 0.988 | [32] 0.992 | [33] 0.989 | [34] 0.99 | locus YJR043C, strain POL32, active compounds read low 1.08 | [35] 0.938 | [36] 0.968 | [37] 0.988 | [38] 0.988 | [39] 0.993 | [40] 0.982 | [41] 1 | [42] 0.991 | [43] 0.972 | locus YLR262C, strain YPT6, active compounds read low 1 | [44] 0.97 | [45] 0.988 | [46] 1.05 | [47] 0.99 | [48] 1.07 | [49] 0.992 | [50] 0.996 | [51] 0.995 | [52] 0.997 | [53] 1.03 | locus YMR263W, strain SAP30, active compounds read low 0.983 | [54] 1.31 | [55] 0.968 | [57] 1 | [58] 0.951 | [59] 1 | [60] 0.995 | [61] 0.985 | [76] 1 | [62] 0.976 | locus YOL006C, strain TOP1, active compounds read low 1.04 | locus YOL012C, strain htz1 1.32 | [63] 0.991 | [64] 0.988 | [65] 0.989 | [66] 0.978 | [67] 0.995 | [68] 0.984 | [69] 0.979 | [70] 0.988 | [71] 0.969 | [72] 1 | [73] 0.997 | [74] 0.964
